Records with an inconclusive call do not appear. Values without a mark were called inactive. Calls of active or inactive are those of the source. Unless noted, calls follow the shape of the dose curve; as a rule, active = well fitted inhibition curve with a large enough effect; inconclusive = small, poorly fitted or top-dose-only effect; inactive = flat fitted curve, though single readings scatter.

The record followed here is PubChem BioAssay (NCATS).
% is scaled to controls: 0 for no effect and ±100 for the full control effect.

The target in the first experiment is Mitogen-activated protein kinase 10 (Mus musculus) (UniProt Q61831). Kind of experiment: JNK3 AlphaScreen Assay (AID 530; active = well fitted curve in either direction with a large enough effect, not every such curve was filed as active;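 also: kinase came from lysate of stimulated human HepG2 cells; signal reports phosphorylation of biotinylated GST-cJun 1-79 at Ser73 with 10 µM ATP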). As to conditions: JNK3 lysate, c-Jun phosphorylation; series mostly up to 57.1 µM; activity change, negative = inhibition: at the top concentration. The essentials: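 HepG2 lysate (IL-1b/TNFa pre-activated) + biotin-GST-cJun 1-79 + anti-pSer73 cJun; cpd titration, 15 min RT; ATP 10 uM start; Tris pH 7.6, MgCl2, DTT, vanadate; beads in EDTA buffer; AlphaScreen.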
On to `COCCn1c(=O)c(-c2ccc(F)cc2)nc2cnc(OCc3ccccc3)nc21`, for which the “activity change, negative = inhibition” value was 6.21%.

Regarding `CCCCNc1nc(C)nc2c1nc(-c1ccccc1)n2CC(C)(C)CN(C)C`, the “activity change, negative = inhibition” value is 4.17%.

On to `COc1ccc2c(c1)c(CC(=O)O)c(C)n2Cc1ccc(F)cc1`, for which the “activity change, negative = inhibition” value was 13.2%.

System in the next experiment: not listed separately
Kind of experiment: Primary qHTS for inhibitors of nuclear receptor binding SET domain protein 2 (NSD2) in an isogenic RCH-ACV NSD2 p.E1099K mutant (9B) (AID 1645876). Also: nearly all actives have a fitted effect of over 70% in size. Also: potency is read from the fitted curve at half-maximal effect. As to conditions: RCH-ACV (leukaemia line) NSD2 E1099K (9B) viability, CellTiter-Glo, 72 h; series mostly up to 44.9 µM; activity change, negative = viability loss: at the top concentration; outcome: at the top concentration.
In the case of `COc1ccc([C@@H](O)[C@@H](C)Oc2ccc([C@H]3O[C@H](c4ccc(O[C@H](C)[C@H](O)c5ccc(OC)c(OC)c5)c(OC)c4)[C@H](C)[C@H]3C)cc2OC)cc1OC`, the Potency is 5.25 µM (active).

As to `CN1CCN(C(=O)[C@H]2[C@@H](C(=O)O)[C@H]3CC[C@@H]2O3)CC1`, the activity change, negative = viability loss was 9.83% [at 9.23 µM].

For `CN1C(=O)[C@@H](NC(=O)c2cc(Cc3ccccc3)on2)COc2ccccc21`, the “activity change, negative = viability loss” value was -27.7%.

As to `CN(C)CCOc1ccc(-c2nc(-c3ccc4c(c3)CC/C4=N\O)c(-c3ccncc3)[nH]2)cc1`, the Potency was 16.6 µM (active).

In the case of `CC(=O)N[C@H]1[C@H](O[C@@H]2c3ccc(c(Cl)c3)Oc3cc4cc(c3O[C@@H]3O[C@H](CO)[C@@H](O)[C@H](O)[C@H]3NC(=O)CCCCCCCC(C)C)Oc3ccc(cc3Cl)C[C@H]3NC(=O)[C@H](N)c5ccc(O)c(c5)Oc5cc(O)cc(c5)[C@H](NC3=O)C(=O)N[C@H]4C(=O)N[C@H]3C(=O)N[C@@H]2C(=O)N[C@@H](C(=O)O)c2cc(O)cc(O[C@H]4O[C@H](CO)[C@@H](O)[C@H](O)[C@@H]4O)c2-c2cc3ccc2O)O[C@H](CO)[C@@H](O)[C@@H]1O`, the “activity change, negative = viability loss” value is 8.68%.

As to `Cc1cc(C)cc(Oc2ccc(CNC(=O)[C@H](C)N)cc2C)c1`, the Potency was 18.6 µM (active).
